# Test results from the supplement of paper PMC8728848.
# This is one part of a sample in which the strongest signals are shown more often than they occur.
# B1: PX9961W-pdi-543-27-543 (Parabacteroides distasonis) (protein)
# chain: EGNATTTSYFLNDQQAIDAIDGLYERFHQEGCYGRELFWEQGAACDIVWGRTRGYNSLATLAYTGDESPLRDVFSRMYSTMSRANWIIQELVKKEKGTTLTAVEKRSLGEAYFSRGWAHYLIAYRYGTDKQGVPFVRYEDFPDDYDNSIPPQQATVMDNYKLIIEDMDKAIAYLPIFESYDADNRGRAHQAAAVAFKAKTYAYWATWDATQWNNVIEMVNQLENNYNRDLAPTFAELFSSDLKDYWNAEYLWTIPSIGGALPGGTEFPGIILENKGWGKYNGWGQMKPSYDIYEEMAKDGKGNDRLVRSILEYNQEFPFFGETRKFWSTSDLEAGFMINKYMDAFKYSDPVGEGAVSANGDWPTVRVNFPIIRFAEMLLFRAEAYLMTGQADKATADINRIRLRSNLTPLTGTATMKDLYHERRCELAFEFTDHLFDLKRWNRSSNADIKTLADKELNAHPRIRRYEDRANPESAFTIIGYEDYTNKNAYQAHMMVFPYPSEEITKSNGQLKQNEGY
# Key:
# Test in all cases: glycan array binding signal (z-score within array); higher = stronger binding
# Details in all cases: glycan notation: IUPAC condensed, linker removed
# Fuc(a1-2)Gal(b1-4)GlcNAc = molecular target: Fuc(a1-2)Gal(b1-4)GlcNAc
# Outline: (§1)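 Glycan array data were curated from 3228 arrays in the Consortium for Functional Glycomics database and kept only where the protein sequence was available. Glycan names were converted to IUPAC-condensed notation, and columns mapping to the same glycan were averaged. The binding signal is a within-array Z-score, averaged across arrays of the same protein sequence at different concentrations or buffers and across linkers. Negative Z-scores can be read as non-binding.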
# [1] = molecular target: Fuc(a1-2)Gal(b1-4)GlcNAc(b1-3)Gal(b1-4)GlcNAc(b1-2)Man(a1-3)[Fuc(a1-2)Gal(b1-4)GlcNAc(b1-3)Gal(b1-4)GlcNAc(b1-2)Man(a1-6)]Man(b1-4)GlcNAc(b1-4)GlcNAc
# Outline: as §1
# [2] = molecular target: Fuc(a1-2)[Gal(a1-3)]Gal(b1-3)GalNAc(b1-3)Gal(a1-4)Gal(b1-4)Glc
# Outline: as §1
# [3] = molecular target: Fuc(a1-2)[GalNAc(a1-3)]Gal(b1-4)GlcNAc(b1-2)Man
# Outline: as §1
# Fuc(a1-4)GlcNAc = molecular target: Fuc(a1-4)GlcNAc
# Outline: as §1
# [4] = molecular target: Gal(a1-3)Gal(b1-3)GlcNAc(b1-6)GalNAc
# Outline: as §1
# [5] = molecular target: Gal(a1-3)[Gal(a1-4)]Gal(b1-4)GlcNAc
# Outline: as §1
# Gal(a1-4)GlcNAc = molecular target: Gal(a1-4)GlcNAc
# Outline: as §1
# [6] = molecular target: Gal(b1-3)GlcNAc(b1-3)Gal(b1-4)GlcNAc(b1-2)[Gal(b1-3)GlcNAc(b1-3)Gal(b1-4)GlcNAc(b1-6)]Man(a1-6)[Gal(b1-3)GlcNAc(b1-3)Gal(b1-4)GlcNAc(b1-2)Man(a1-3)]Man(b1-4)GlcNAc(b1-4)[Fuc(a1-6)]GlcNAc
# Outline: as §1
# [7] = molecular target: Gal(b1-3)GlcNAc(b1-3)Gal(b1-4)GlcNAc(b1-6)[Gal(b1-3)GlcNAc(b1-3)]Gal(b1-4)Glc
# Outline: as §1
# [8] = molecular target: Gal(b1-4)GlcNAc(b1-2)Man(a1-3)[Gal(b1-4)GlcNAc(b1-2)Man(a1-6)]Man(b1-4)GlcNAc(b1-4)GlcNAc
# Outline: as §1
# [9] = molecular target: Gal(b1-4)GlcNAc(b1-2)[Gal(b1-4)GlcNAc(b1-4)]Man(a1-3)[GlcNAc(b1-4)][Gal(b1-4)GlcNAc(b1-2)Man(a1-6)]Man(b1-4)GlcNAc(b1-4)GlcNAc
# Outline: as §1
# [10] = molecular target: Gal(b1-4)GlcNAc(b1-3)Gal(b1-4)GlcNAc(b1-3)Gal(b1-4)GlcNAc
# Outline: as §1
# [11] = molecular target: Gal(b1-4)GlcNAc(b1-3)Gal(b1-4)GlcNAc(b1-3)Gal(b1-4)GlcNAc(b1-3)Gal(b1-4)GlcNAc(b1-3)Gal(b1-4)GlcNAc(b1-2)[Gal(b1-4)GlcNAc(b1-3)Gal(b1-4)GlcNAc(b1-3)Gal(b1-4)GlcNAc(b1-3)Gal(b1-4)GlcNAc(b1-3)Gal(b1-4)GlcNAc(b1-6)]Man(a1-6)[Gal(b1-4)GlcNAc(b1-3)Gal(b1-4)GlcNAc(b1-3)Gal(b1-4)GlcNAc(b1-3)Gal(b1-4)GlcNAc(b1-3)Gal(b1-4)GlcNAc(b1-2)Man(a1-3)]Man(b1-4)GlcNAc(b1-4)[Fuc(a1-6)]GlcNAc
# Outline: as §1
# [12] = molecular target: Gal(b1-4)GlcNAc(b1-3)[GlcNAc(b1-6)]Gal(b1-4)GlcNAc
# Outline: as §1
# [13] = molecular target: Gal(b1-4)GlcNAc(b1-6)GalNAc
# Outline: as §1
# Gal4S(b1-4)GlcNAc = molecular target: Gal4S(b1-4)GlcNAc
# Outline: as §1
# GalNAc(a1-3)Gal = molecular target: GalNAc(a1-3)Gal
# Outline: as §1
# [14] = molecular target: GalNAc(b1-4)GlcNAc(b1-3)GalNAc(b1-4)GlcNAc
# Outline: as §1
# [15] = molecular target: GlcNAc(b1-3)Gal(b1-4)GlcNAc(b1-2)[GlcNAc(b1-3)Gal(b1-4)GlcNAc(b1-6)]Man(a1-6)[GlcNAc(b1-3)Gal(b1-4)GlcNAc(b1-2)Man(a1-3)]Man(b1-4)GlcNAc(b1-4)GlcNAc
# Outline: as §1
# [16] = molecular target: GlcNAc(b1-3)Gal(b1-4)GlcNAc(b1-3)Gal(b1-4)GlcNAc(b1-2)Man(a1-3)[GlcNAc(b1-3)Gal(b1-4)GlcNAc(b1-3)Gal(b1-4)GlcNAc(b1-2)Man(a1-6)]Man(b1-4)GlcNAc(b1-4)GlcNAc
# Outline: as §1
# [17] = molecular target: GlcNAc(b1-3)Gal(b1-4)GlcNAc(b1-3)Gal(b1-4)GlcNAc(b1-3)Gal(b1-4)GlcNAc(b1-2)Man(a1-3)[GlcNAc(b1-3)Gal(b1-4)GlcNAc(b1-3)Gal(b1-4)GlcNAc(b1-3)Gal(b1-4)GlcNAc(b1-2)Man(a1-6)]Man(b1-4)GlcNAc(b1-4)[Fuc(a1-6)]GlcNAc
# Outline: as §1
# [18] = molecular target: GlcNAc(b1-3)Gal(b1-4)GlcNAc(b1-3)Gal(b1-4)GlcNAc(b1-3)Gal(b1-4)GlcNAc(b1-3)Gal(b1-4)GlcNAc(b1-2)Man(a1-3)[GlcNAc(b1-3)Gal(b1-4)GlcNAc(b1-3)Gal(b1-4)GlcNAc(b1-3)Gal(b1-4)GlcNAc(b1-3)Gal(b1-4)GlcNAc(b1-2)Man(a1-6)]Man(b1-4)GlcNAc(b1-4)[Fuc(a1-6)]GlcNAc
# Outline: as §1
# [19] = molecular target: GlcNAc(b1-3)Gal(b1-4)GlcNAc(b1-3)Gal(b1-4)GlcNAc(b1-3)Gal(b1-4)GlcNAc(b1-3)Gal(b1-4)GlcNAc(b1-2)[GlcNAc(b1-3)Gal(b1-4)GlcNAc(b1-3)Gal(b1-4)GlcNAc(b1-3)Gal(b1-4)GlcNAc(b1-3)Gal(b1-4)GlcNAc(b1-6)]Man(a1-6)[GlcNAc(b1-3)Gal(b1-4)GlcNAc(b1-3)Gal(b1-4)GlcNAc(b1-3)Gal(b1-4)GlcNAc(b1-3)Gal(b1-4)GlcNAc(b1-2)Man(a1-3)]Man(b1-4)GlcNAc(b1-4)[Fuc(a1-6)]GlcNAc
# Outline: as §1
# [20] = molecular target: GlcNAc(b1-4)[GlcNAc(b1-6)]GalNAc
# Outline: as §1
# Kdn(a2-3)Gal(b1-4)GlcNAc = molecular target: Kdn(a2-3)Gal(b1-4)GlcNAc
# Outline: as §1
# [21] = molecular target: Neu5Ac(a2-3)Gal(b1-3)[Fuc(a1-4)]GlcNAc
# Outline: as §1
# [22] = molecular target: Neu5Ac(a2-3)Gal(b1-3)[Fuc(a1-4)]GlcNAc(b1-3)Gal(b1-3)[Fuc(a1-4)]GlcNAc
# Outline: as §1
# [23] = molecular target: Neu5Ac(a2-3)Gal(b1-3)[Neu5Ac(a2-6)]GalNAc
# Outline: as §1
# [24] = molecular target: Neu5Ac(a2-3)Gal(b1-4)GlcNAc(b1-2)Man(a1-3)[Neu5Ac(a2-3)Gal(b1-4)GlcNAc(b1-2)Man(a1-6)]Man(b1-4)GlcNAc(b1-4)GlcNAc
# Outline: as §1
# [25] = molecular target: Neu5Ac(a2-3)Gal(b1-4)GlcNAc(b1-3)Gal(b1-4)GlcNAc
# Outline: as §1
# [26] = molecular target: Neu5Ac(a2-3)Gal(b1-4)GlcNAc(b1-3)[Neu5Ac(a2-3)Gal(b1-4)GlcNAc(b1-6)]GalNAc
# Outline: as §1
# [27] = molecular target: Neu5Ac(a2-3)Gal(b1-4)[Fuc(a1-3)]GlcNAc
# Outline: as §1
# [28] = molecular target: Neu5Ac(a2-6)Gal(b1-4)GlcNAc(b1-2)Man(a1-3)[GlcNAc(b1-4)][Neu5Ac(a2-6)Gal(b1-4)GlcNAc(b1-2)Man(a1-6)]Man(b1-4)GlcNAc(b1-4)GlcNAc
# Outline: as §1
# [29] = molecular target: Neu5Ac(a2-6)Gal(b1-4)GlcNAc(b1-2)Man(a1-3)[Neu5Ac(a2-3)Gal(b1-4)GlcNAc(b1-2)Man(a1-6)]Man(b1-4)GlcNAc(b1-4)GlcNAc
# Outline: as §1
# [30] = molecular target: Neu5Ac(a2-6)Gal(b1-4)GlcNAc(b1-2)Man(a1-3)[Neu5Ac(a2-6)Gal(b1-4)GlcNAc(b1-2)Man(a1-6)]Man(b1-4)GlcNAc(b1-4)GlcNAc
# Outline: as §1
# [31] = molecular target: Neu5Ac(a2-6)Gal(b1-4)GlcNAc(b1-2)Man(a1-3)[Neu5Ac(a2-6)Gal(b1-4)GlcNAc(b1-2)Man(a1-6)]Man(b1-4)GlcNAc(b1-4)[Fuc(a1-6)]GlcNAc
# Outline: as §1
# [32] = molecular target: Neu5Ac(a2-6)Gal(b1-4)GlcNAc(b1-3)Gal(b1-4)GlcNAc(b1-3)Gal(b1-4)GlcNAc
# Outline: as §1
# [33] = molecular target: Neu5Ac(a2-6)Gal(b1-4)GlcNAc(b1-6)GalNAc
# Outline: as §1
# [34] = molecular target: Neu5Ac(a2-6)Gal(b1-4)GlcNAc6S
# Outline: as §1
# [35] = molecular target: Neu5Ac(a2-8)Neu5Ac(a2-3)Gal(b1-4)GlcNAc
# Outline: as §1
# [36] = molecular target: Neu5Ac(a2-8)Neu5Gc(a2-3)Gal(b1-4)GlcNAc
# Outline: as §1
# [37] = molecular target: Neu5Gc(a2-3)Gal(b1-3)GlcNAc
# Outline: as §1
# [38] = molecular target: Neu5Gc(a2-3)Gal(b1-3)[Fuc(a1-4)]GlcNAc
# Outline: as §1
# [39] = molecular target: Neu5Gc(a2-8)Neu5Gc(a2-3)Gal(b1-4)GlcNAc(b1-3)Gal(b1-4)GlcNAc
# Outline: as §1
# [40] = molecular target: Neu5Gc(a2-8)Neu5Gc(a2-6)Gal(b1-4)GlcNAc
# Outline: as §1
binder,measurement,setting,value
B1,glycan array binding signal (z-score),Fuc(a1-2)Gal(b1-4)GlcNAc,-0.724
same,glycan array binding signal (z-score),[1],0.321
same,glycan array binding signal (z-score),[2],-0.488
same,glycan array binding signal (z-score),[3],0.843
same,glycan array binding signal (z-score),Fuc(a1-4)GlcNAc,-0.806
same,glycan array binding signal (z-score),[4],-0.936
same,glycan array binding signal (z-score),[5],4.9
same,glycan array binding signal (z-score),Gal(a1-4)GlcNAc,-0.436
same,glycan array binding signal (z-score),[6],3.68
same,glycan array binding signal (z-score),[7],2.47
same,glycan array binding signal (z-score),[8],0.803
same,glycan array binding signal (z-score),[9],-0.379
same,glycan array binding signal (z-score),[10],0.348
same,glycan array binding signal (z-score),[11],2.95
same,glycan array binding signal (z-score),[12],-1.13
same,glycan array binding signal (z-score),[13],0.97
same,glycan array binding signal (z-score),Gal4S(b1-4)GlcNAc,-0.282
same,glycan array binding signal (z-score),GalNAc(a1-3)Gal,-0.723
same,glycan array binding signal (z-score),[14],-0.156
same,glycan array binding signal (z-score),[15],2.42
same,glycan array binding signal (z-score),[16],2.38
same,glycan array binding signal (z-score),[17],1.14
same,glycan array binding signal (z-score),[18],2.16
same,glycan array binding signal (z-score),[19],2.07
same,glycan array binding signal (z-score),[20],0.793
same,glycan array binding signal (z-score),Kdn(a2-3)Gal(b1-4)GlcNAc,-0.351
same,glycan array binding signal (z-score),[21],-0.779
same,glycan array binding signal (z-score),[22],2.45
same,glycan array binding signal (z-score),[23],-1.05
same,glycan array binding signal (z-score),[24],-0.589
same,glycan array binding signal (z-score),[25],-0.712
same,glycan array binding signal (z-score),[26],-0.167
same,glycan array binding signal (z-score),[27],-0.648
same,glycan array binding signal (z-score),[28],-0.023
same,glycan array binding signal (z-score),[29],-0.733
same,glycan array binding signal (z-score),[30],-0.249
same,glycan array binding signal (z-score),[31],0.138
same,glycan array binding signal (z-score),[32],-0.315
same,glycan array binding signal (z-score),[33],0.508
same,glycan array binding signal (z-score),[34],-0.912
same,glycan array binding signal (z-score),[35],-0.026
same,glycan array binding signal (z-score),[36],14.4
same,glycan array binding signal (z-score),[37],-0.935
same,glycan array binding signal (z-score),[38],-0.874
same,glycan array binding signal (z-score),[39],-0.859
same,glycan array binding signal (z-score),[40],0.393
